# Compound activity from PubChem.
# Most compounds without a hit are left out; they make up all but 0.95% or so of the library.
# PrPC TRFRET = inhibitors of human cell surface prion protein PrPC, primary screen, cell-based, TR-FRET; TR-FRET read-out; hit rate 0.43% among 370,000; inhibition, % at 13.8 µM; in the data active = inhibition above about 24%
# BJeLR lethal = MLPCN primary cell-based screen for lethality selective to Ras in HRASV12 cells | AID 1554, 2009 | hit rate 0.17% among 300,000 | inhibition, % (concentration not given with the values) | BJeLR (HRASV12) viability, CellTiter-Glo ATP luminescence, 48 h; in the data active = inhibition above about 50%
# Sa ugtP lethal = growth inhibition of ugtP-null S. aureus, primary screen, RN4220 ugtP deletion, OD600; hit rate 0.54% among 330,000; growth inhibition, % (test concentration not listed); 16 h; in the data active = growth inhibition above about 68%
# RN4220 kill = growth inhibition of S. aureus RN4220, primary screen, OD600 | 16 h | inhibition, % (test concentration not listed) | hit rate 0.33% among 330,000 | AID 1259311, 2017; in the data active = inhibition above about 85%
# A number is an active result; - = inactive; . = no result given.
SMILES,PrPC TRFRET,BJeLR lethal,Sa ugtP lethal,RN4220 kill
CCOc1ccc(Nc2nc(N)nc(CCl)n2)cc1,-,98.9,-,-
CSc1nc2ccc(Cl)cc2[nH]1,-,-,-,-
O=C(NC(=S)Nc1nc2c(s1)CSc1ccccc1-2)c1ccccc1,-,-,84,-
C[C@H]1[C@H](OC(=O)CCC(=O)NCc2ccc(C(=O)O)cc2)O[C@@H]2O[C@@]3(C)CC[C@H]4[C@H](C)CC[C@@H]1C24OO3,.,-,.,.
NC(=NOC(=O)c1ccccc1F)c1cccc([N+](=O)[O-])c1,.,.,-,-
COc1ccc(CC(=O)Nc2ccc(C(C)=NNC(=O)c3cccc([N+](=O)[O-])c3)cc2)cc1,.,.,-,-
CCN1CC2C3C(=O)N(C)C(=O)C3[C@](C)(C1=O)N2C(=O)c1ccc(Cl)c(Cl)c1 (some centres not stated),.,.,-,-
COc1cccc(-c2ccc(C#N)c(SCC(=O)NCCc3cccc(Cl)c3)n2)c1,-,-,85,-
COC(=O)C(O)(NC(=O)c1ccncc1)C(F)(F)F (configuration not stated),-,-,-,84
Cc1ccc(N(C(=O)Nc2ccccc2)C2=NCC(C)S2)cc1 (configuration not stated),-,-,88,-
Cc1nc(SCC(=O)Nc2ccc3c(c2)OCCO3)c2oc3ccccc3c2n1,-,-,90.3,-
COc1cc(/C=C/c2nc3ccccc3c(=O)n2-c2cccc(O)c2)ccc1O,-,-,99.5,98.9
COc1ccc(C(=O)/C=C2/C(=O)Nc3ccccc32)cc1,-,-,99,97
O=[N+]([O-])c1ccc(NN=Cc2ccccc2)c(F)c1,.,.,-,-
CC(NC(=O)c1nc[nH]c1C(=O)NCc1ccc(CNC(=O)OC(C)(C)C)cc1)c1ccccc1 (configuration not stated),.,.,-,-
C#CCCOC(=O)N1C2=NC(C(=O)OC)=C(C(=O)OC)C3N(CC=C)c4ccccc4[C@]23CC1C(=O)OC (some centres not stated),.,.,-,-
COc1ccc(C#Cc2ccc3c(=O)c4ccccc4n(C)c3c2)cc1,.,-,-,-
Cc1ccc(/C(O)=C/C(=O)C(=O)NNC(=O)C(O)(c2ccccc2)c2ccccc2)cc1,-,-,-,-
COc1cc2c(cc1OC)C(c1cc(Br)ccc1F)N(C(=O)CCl)CC2 (configuration not stated),-,58,.,.
CCOCCOC(=O)c1[nH]c2c(c1C)C(=O)CC(c1ccccc1)C2 (configuration not stated),-,53,-,-
COc1ccc(-n2sc3c(c2=S)-c2cc(OC)ccc2NC3(C)C)cc1,-,-,84,-
CC(=O)NN=C(C)CCc1ccccc1,.,.,-,-
CC(C)=CCc1c2c(c3occ(-c4ccc(O)cc4)c(=O)c3c1O)C=CC(C)(C)O2,-,-,100,99
O=C(N/N=C(\c1ccccc1)c1cccnc1)c1cccc(F)c1,-,67,.,.
CCN1C(C)=C(C)SC1=C1SC(=S)N(C2CCCCC2)C1=O,.,.,-,-
SMILES,PrPC TRFRET,BJeLR lethal,Sa ugtP lethal,RN4220 kill
NC(=NOC(=O)CCC1CCCCC1)c1ccc([N+](=O)[O-])cc1,.,.,-,-
CCOC(=O)C1C2COc3ccc(Cl)cc3C2N2C(=O)c3cc(F)ccc3NC(=O)[C@@]12C (some centres not stated),.,.,-,-
COC(=O)c1ccc(-c2ccco2)n1Cc1ccccc1Cl,-,-,85.3,-
O=C1C(SCCO)=C(SCCO)C(=O)c2ccccc21,65,.,.,.
CC(=NNC(=O)Cn1c(-c2ccccn2)nc2ccccc21)c1ccccc1,.,.,-,-
Cc1cccc(Nc2nc(N)nc(CCl)n2)c1C,-,55.8,.,.
CC(C)c1ccc(-n2c(O)c(/C=N/NC(=O)c3ccccc3O)c(=O)[nH]c2=S)cc1,-,-,10,-
CCOC(=O)c1ccc(-c2c(-c3ccccc3OC)oc3ccccc23)cc1F,-,.,92,-
Cc1ccc(Nc2nc(N)nc(CCl)n2)c(C)c1,-,121.0,-,-
Cc1ccc(Cc2c(-c3ccc(C)cc3)nc3ccc(Br)cn23)cc1,-,.,.,.
CCCCCC=CC1=CC(=O)CC(c2ccc3c(c2)OCO3)C1 (configuration not stated),.,.,-,-
CCOc1cc(CNCCO)cc(Br)c1OCc1ccc(Cl)cc1Cl,-,-,98,100
COC(=O)[C@@]1(Cc2ccc(OC)cc2)C2c3cc(C(=O)N(C)C)n(CC(O)CO)c3CC2CN1C(=O)c1ccccc1 (some centres not stated),.,.,-,-
COc1cc(CCCN2C(=S)NCC2Cc2ccc(O)cc2)cc(OC)c1OC (configuration not stated),.,.,-,-
Cc1cccc(S(=O)(=O)Nc2cccc(-c3cn4ccsc4n3)c2)c1,-,-,85,-
Cc1ccc(Nc2nc(N)nc(CN3CCCCCC3)n2)c(C)c1,-,-,-,-
C[C@@]12CCC=CC1C(c1ccc(F)c(C=Cc3ccccc3)c1)N(Cc1ccccc1)C2=O (some centres not stated),.,.,-,-
O=C(Nc1ccccc1Cl)c1cc(C2CCCN(C(=O)C3CCCCC3)C2)on1 (configuration not stated),-,.,.,.
COc1ccc(C=NNC(=O)c2cccc(NC(C)=O)c2)c(OC)c1,.,.,-,-
O=C(CSc1nc2ccccc2s1)NN=Cc1ccccc1C(=O)O,.,.,-,-
CCC1=C(OC(=O)N(CC)CC)N2C(=O)OC(=NCC(=O)OC)[C@]2(C)C2C1=CCC1C(=O)N(CC(=O)OC)C(=O)C12 (some centres not stated),.,.,-,-
Fc1cccc(C=NNc2ccc3ccccc3n2)c1,.,.,-,-
CCOc1ccc(-c2ccc(/C=C3/C(=N)N4C(C)=CSC4=NC3=O)o2)c([N+](=O)[O-])c1,-,-,100,-
O=C(NN=Cc1cc([N+](=O)[O-])ccc1O)c1ccncc1,.,.,-,86
CC(C)c1ccc(-n2c(O)c(/C=N/NC(=O)c3ccncc3)c(=O)[nH]c2=O)cc1,-,-,-,-
SMILES,PrPC TRFRET,BJeLR lethal,Sa ugtP lethal,RN4220 kill
CC(=O)OCC12CC(OC(=O)CC(C)C)C(C)=CC1OC1C(O)C(OC(C)=O)C2(C)C12CO2 (configuration not stated),87,.,.,.
CC(=NO)c1ccc(N2C(=O)C3C4C=CC(C3C2=O)C2C3C(=O)N(c5ccc(C(C)=NO)cc5)C(=O)C3C42)cc1 (configuration not stated),.,.,-,-
CC1CCCN(c2ccc([N+](=O)[O-])cc2C(=O)c2ccccc2)C1 (configuration not stated),-,58,87,-
CCCCCCCCCCCC(=O)c1c(O)cccc1O,-,-,100,100
CSc1nc2cc(Oc3cccc(Cl)c3Cl)c(Cl)cc2[nH]1,-,-,97.2,99.8
COc1ccccc1-n1cnc2cc(NCc3cccs3)ccc21,-,60,-,-
CC(O)C1NC(=O)C(CCCCN)NC(=O)c2cc([N+](=O)[O-])cc(F)c2NCCCCC(C(N)=O)NC1=O (configuration not stated),.,.,-,-
Cc1ccc(-n2nnnc2C(Cl)(Cl)c2nnnn2-c2ccc(C)cc2)cc1,-,-,100,100
N#C/C(=C\c1cccs1)C(=O)c1ccccc1Cl,-,63,-,-
COC(=O)c1cccc(C23CC4(C2)C(CN(Cc2ccc(C(F)(F)F)cc2)C4c2ccccc2)C3c2ccc(C(F)(F)F)cc2)c1 (configuration not stated),.,.,-,-
O=C(NN=Cc1ccc(-c2ccccc2Cl)o1)c1ccccc1,.,.,-,-
O=C(NN=Cc1cc([N+](=O)[O-])ccc1O)Nc1ccccc1,.,.,-,91
COC(=O)C1=C(c2ccccc2)CC2CCC1N2C(=O)NCCCOC(C)C (configuration not stated),.,.,-,-
O=C(Nc1nc2ccccc2[nH]1)c1ccc(F)cc1,-,-,-,-
COc1ccc(-c2nc(-c3ccc(Br)o3)no2)cc1OC,-,-,-,-
COc1ccc(/C=C/C(=O)c2ccc(O)cc2)cc1COc1ccc(F)cc1,-,-,87,-
CCCOc1ccc(CCCN=C(N)N)cc1Cl,-,-,101,-
